According to PubChem BioAssay (Tox21):
Values joined by “and” are separate entries in the source; they are usually repeats but may differ in a detail not shown here. Equal values may be shown once. Inconclusive results are not listed. Entries that show only a call come without a potency. The source holds several records for some structures; these can differ, active in one and inactive in another. Active and inactive are the calls of the source. Unless noted, calls come from the whole dose curve; as a rule, active = well fitted curve in the direction sought with a large enough effect in the repeat runs; inconclusive = weak or mixed curves; inactive = no such curve, though single readings can be large; an effect the other way counts as inactive or inconclusive.

What was measured:
[1] = biological target: Progesterone receptor (Homo sapiens) (UniProt P06401); test: qHTS assay to identify small molecule agonists of the progesterone receptor (PR) signaling pathway (AID 1346784; calls by dose curve; note: nearly all actives have a fitted effect of over 30% in size; note: potency is the fitted concentration of half-maximal effect)
Sequence of Progesterone receptor (Homo sapiens) (P06401 whole entry, looked up): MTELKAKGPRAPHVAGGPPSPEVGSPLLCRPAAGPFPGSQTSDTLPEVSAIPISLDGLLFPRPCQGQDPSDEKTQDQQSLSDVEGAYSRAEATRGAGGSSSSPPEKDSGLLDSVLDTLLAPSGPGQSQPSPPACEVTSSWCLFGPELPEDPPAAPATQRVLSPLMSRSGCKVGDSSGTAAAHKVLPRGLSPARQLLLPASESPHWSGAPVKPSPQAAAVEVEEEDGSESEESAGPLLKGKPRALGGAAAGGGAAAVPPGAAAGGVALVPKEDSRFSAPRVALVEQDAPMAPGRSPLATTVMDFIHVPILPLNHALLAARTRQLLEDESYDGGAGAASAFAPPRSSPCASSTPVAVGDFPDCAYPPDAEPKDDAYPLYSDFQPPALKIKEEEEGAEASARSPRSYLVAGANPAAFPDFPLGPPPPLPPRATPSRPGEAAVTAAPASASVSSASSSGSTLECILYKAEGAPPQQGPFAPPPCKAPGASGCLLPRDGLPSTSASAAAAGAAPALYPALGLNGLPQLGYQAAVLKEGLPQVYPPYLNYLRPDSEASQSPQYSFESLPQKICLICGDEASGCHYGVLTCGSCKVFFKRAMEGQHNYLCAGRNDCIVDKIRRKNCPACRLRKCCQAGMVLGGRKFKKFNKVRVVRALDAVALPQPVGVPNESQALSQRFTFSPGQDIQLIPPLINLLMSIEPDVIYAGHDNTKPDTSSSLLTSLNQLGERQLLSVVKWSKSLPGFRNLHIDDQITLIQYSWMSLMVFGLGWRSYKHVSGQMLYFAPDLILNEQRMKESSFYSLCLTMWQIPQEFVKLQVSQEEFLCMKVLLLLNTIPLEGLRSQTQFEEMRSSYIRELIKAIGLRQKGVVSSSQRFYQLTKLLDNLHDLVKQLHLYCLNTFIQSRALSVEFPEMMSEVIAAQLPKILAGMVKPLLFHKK
How it was run: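 Beta-lactamase reporter read-out: after 16 hr compound treatment at 37C and a further 2 hr at room temperature with LiveBLAzer B/G FRET substrate, fluorescence was measured in PR-UAS-bla HEK 293T cells grown in 2% charcoal-stripped serum.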

[2] = biological target: Progesterone receptor (Homo sapiens) (UniProt P06401); test: qHTS assay to identify small molecule antagonists of the progesterone receptor (PR) signaling pathway (AID 1346795; active = well fitted inhibition curve with a large enough effect in the signal ratio in the repeat runs, not every such curve was filed as active; the % refers to the signal ratio; note: potency is the fitted concentration of half-maximal effect)
How it was run: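 Read-out is fluorescence from the LiveBLAzer B/G FRET substrate, cleaved by a UAS-controlled beta-lactamase in PR-UAS-bla HEK293T cells after 16 hr exposure to compound plus 1 nM promegestone (final), followed by 2 hr at room temperature.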

[3] = qHTS assay to identify small molecule antagonists of the progesterone receptor (PR) signaling pathway - cell viability counter screen (AID 1346798); note: nearly all actives have a fitted effect of over 50% in size; note: potency is the fitted concentration of half-maximal effect
How it was run: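 HEK293T PR-UAS-bla, 2% charcoal-stripped FBS; 4 hr pre-plate; cpd + R5020, 16 h 37C; LiveBLAzer read first; then CellTiter-Glo 30 min RT, luminescence.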

[4] = qHTS assay to identify small molecule agonists of the progesterone receptor (PR) signaling pathway - cell viability counter screen (AID 1346799; calls by dose curve; note: nearly all actives have a fitted effect of over 45% in size; note: potency is the fitted concentration of half-maximal effect)
How it was run: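 Luminescence from CellTiter-Glo, added after the beta-lactamase FRET read in the same wells, gave cytotoxicity in PR-UAS-bla HEK293T cells treated with compounds for 16 hr at 37C.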

[5] = qHTS assay to identify small molecule antagonists of the TGF-beta/Smad signaling pathway - cell viability counter screen (AID 1346824); note: nearly all actives have a fitted effect of over 50% in size
How it was run: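 Cytotoxicity counter-screen run in the same wells as the beta-lactamase Smad reporter read: CellTiter-Glo luminescence after 30 min at room temperature. HEK 293T SBE-bla cells had 5 hr compound exposure at 37 C with TGF-beta1 (0.25 ng/mL stock).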

[6] = qHTS assay to identify small molecule agonists of the TGF-beta/Smad signaling pathway - cell viability counter screen (AID 1346829); note: top concentration of the series differs between compounds; nearly all actives have a fitted effect of over 45% in size
How it was run: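 HEK 293T SBE-bla line, 5 hr compound exposure at 37 C, multiplexed CellTiter-Glo viability read by luminescence.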

[7] = qHTS assay to identify small molecule agonists of the TGF-beta/Smad signaling pathway (AID 1346859; active = well fitted activation curve with a large enough effect in the signal ratio in the repeat runs, not every such curve was filed as active; the % refers to the signal ratio; note: series mostly up to about 77 µM)
How it was run: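 SBE-bla HEK 293T, 4,000 cells/well, plated o/n; cpd in DMSO, 5 hr, 37 C/5% CO2; B/G FRET substrate 2 hr RT; ex 405, em 460/530 nm.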

[8] = biological target: Thyrotropin-releasing hormone receptor (Homo sapiens) (UniProt P34981); test: qHTS assay to identify small molecule antagonists of the thyrotropin-releasing hormone receptor (TRHR) signaling pathway (AID 1346877; active = well fitted inhibition curve with a large enough effect in the repeat runs, not every such curve was filed as active; note: potency is the fitted concentration of half-maximal effect)
Sequence of Thyrotropin-releasing hormone receptor (Homo sapiens) (P34981 whole entry, looked up): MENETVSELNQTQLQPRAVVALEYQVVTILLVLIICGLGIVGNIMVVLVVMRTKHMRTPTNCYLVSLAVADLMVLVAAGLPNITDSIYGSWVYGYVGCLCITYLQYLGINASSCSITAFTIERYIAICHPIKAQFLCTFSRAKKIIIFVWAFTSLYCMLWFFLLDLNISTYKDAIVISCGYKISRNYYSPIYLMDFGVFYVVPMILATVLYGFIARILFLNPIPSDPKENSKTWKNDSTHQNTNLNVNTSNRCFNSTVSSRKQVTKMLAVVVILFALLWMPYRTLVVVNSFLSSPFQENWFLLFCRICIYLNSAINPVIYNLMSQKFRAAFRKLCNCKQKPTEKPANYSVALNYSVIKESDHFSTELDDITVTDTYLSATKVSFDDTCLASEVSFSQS
How it was run: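 TRHR-expressing HEK293 cells were seeded, cultured 18 h at 37 °C, then loaded with calcium dye for 2 h. Compounds were pre-incubated 5 min at room temperature before 1 nM TRH (final) was added, and kinetic fluorescence was recorded for 3 min.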

[9] = biological target: Thyrotropin-releasing hormone receptor (Homo sapiens) (UniProt P34981); test: qHTS assay to identify small molecule agonists of the thyrotropin-releasing hormone receptor (TRHR) signaling pathway (AID 1346891; calls by dose curve; note: potency is the fitted concentration of half-maximal effect; for activation: series mostly up to about 58 µM)
How it was run: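 Intracellular calcium rise, read as fluorescence every second for 3 min, served as the agonist signal in dye-loaded HEK293 cells expressing TRHR; each compound ran at 15 concentrations in triplicate.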

[10] = Human pregnane X receptor (PXR) small molecule agonists, qHTS cell viability counter screen (AID 1346977); note: nearly all actives have a fitted effect of over 50% in size; note: potency is the fitted concentration of half-maximal effect
How it was run: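 PXR-Luc HepG2, 2,000 cells/well, 5% charcoal-stripped FBS; 5hr settle; cpd 24hr, 37C/5% CO2; CellTiter-Fluor at 23hr, read 1hr later (fluorescence).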

Row | SMILES | Potency [1] | Potency [2] | Potency [3] | Potency [4] | Potency [5] | Potency [6] | outcome [7] | Potency [8] | Potency [9] | Potency [10]
1 | NNC(N)=S | inactive | 11.3 µM (active) and 21.7 µM (active) | 12.7 µM (active) and 24.3 µM (active) | 43.3 µM (active) | inactive | inactive | inactive | inactive | inactive | inactive and 30.6 µM (active)
2 | N#CC(Br)Br | inactive | inactive | inactive | inactive | inactive | inactive | inactive | inactive | inactive | inactive
3 | CCCCCCCCCCCOC(=O)c1ccccc1C(=O)OCCCCCCCCCCC | inactive | inactive | inactive | inactive | inactive | inactive | inactive |  | inactive | inactive
4 | CC(O)CCO (stereo not drawn) | inactive | inactive | inactive | inactive | inactive |  | inactive | inactive | inactive | inactive
5 | CNC(=O)N(C)c1nnc(C(C)(C)C)s1 | inactive | inactive | inactive | inactive | inactive |  | inactive | inactive | inactive | inactive
6 | CCOP(=S)(OCC)O/N=C(\C#N)c1ccccc1 | inactive | 13.3 µM (active) | inactive | inactive | inactive | inactive | inactive | inactive | inactive | inactive
7 | CCCCC(CC)COC(=O)c1ccc(C(=O)OCC(CC)CCCC)c(C(=O)OCC(CC)CCCC)c1 (stereo not drawn) | inactive | inactive | inactive | inactive | inactive | inactive | inactive |  | inactive | inactive
8 | CC(C)(C)c1ccccc1O | inactive | inactive | inactive | inactive | inactive | inactive | inactive |  | inactive | inactive
9 | c1ccc(N=Nc2ccccc2)cc1 | inactive | inactive | inactive | inactive | inactive | inactive | inactive |  | inactive | inactive
10 | OCC(O)CO | inactive | inactive | inactive | inactive | inactive | inactive | inactive |  | inactive | inactive
11 | Nn1cnnc1 | inactive | inactive | inactive | inactive | inactive | inactive | inactive | inactive | inactive | inactive
12 | C1=Cc2cccc3cccc1c23 | 60.1 µM (active) and inactive | inactive | inactive | inactive | inactive | inactive | inactive | inactive | inactive | inactive
13 | Oc1cc(Cl)ccc1Cl | inactive | inactive | inactive | inactive | inactive | inactive | inactive | inactive | inactive | inactive
14 | COc1ccc(C=O)cc1 | inactive | inactive | inactive | inactive | inactive | inactive | inactive | inactive | inactive | inactive
15 | CC(C)N(C(=O)SCC(Cl)=C(Cl)Cl)C(C)C | inactive | inactive | inactive | inactive | inactive |  | inactive | inactive | inactive | inactive
16 | CN(C)C(=O)Nc1ccc(Cl)cc1 | inactive | inactive | inactive | inactive | inactive | inactive | inactive |  |  | inactive
17 | Nc1ccncc1 | inactive | inactive | inactive | inactive | inactive | inactive | inactive |  | inactive | inactive
18 | C=C(C)C(=O)OCC1CO1 (stereo not drawn) | inactive | inactive | inactive | inactive | inactive |  | inactive | inactive | inactive | inactive
19 | C=CC(=O)OCCO | inactive | inactive | inactive | inactive | inactive | inactive | inactive | inactive | inactive | inactive
20 | O=C(O)CC[N+](=O)[O-] | inactive | inactive | inactive | inactive | inactive | inactive | inactive |  |  | inactive
21 | Oc1ccc(-c2ccccc2)cc1 | inactive | 15.4 µM (active) | inactive | inactive | inactive | inactive | inactive |  | inactive | inactive
22 | CCC(C)(C)c1ccc(O)cc1 | inactive | inactive | inactive | inactive | inactive | inactive | inactive | inactive | inactive | inactive
23 | NC(=S)Nc1ccccc1 | inactive | inactive | inactive | inactive | inactive | inactive | inactive |  | inactive | inactive
24 | O=Cc1ccco1 | inactive | inactive | inactive | inactive | inactive | inactive | inactive |  | inactive | inactive

Row | SMILES | Potency [1] | Potency [2] | Potency [3] | Potency [4] | Potency [5] | Potency [6] | outcome [7] | Potency [8] | Potency [9] | Potency [10]
25 | CCCCN(CCCC)N=O | inactive | inactive | inactive | inactive | inactive | inactive | inactive | inactive | inactive | inactive
26 | O=C1C=CC(=O)C=C1 | inactive | inactive | inactive | inactive | inactive | inactive | inactive | inactive | inactive | inactive
27 | CCOc1cc(C=O)ccc1O | inactive | inactive | inactive | inactive | inactive | inactive | inactive |  | inactive | inactive
28 | CC(C)(c1cc(Cl)c(O)c(Cl)c1)c1cc(Cl)c(O)c(Cl)c1 | inactive | 7.7 µM (active) | inactive | inactive | inactive |  | inactive | 30.1 µM (active) | 34.7 µM (active) | inactive
29 | Cc1cc(C)cc(C)c1 | inactive | inactive | inactive | inactive | inactive | inactive | inactive | inactive | inactive | inactive
30 | COc1ccc(C(CN(C)C)C2(O)CCCCC2)cc1 (stereo not drawn) | inactive | inactive | inactive | inactive | inactive | inactive | inactive |  |  | inactive
31 | C=CCc1ccc(OC)cc1 | inactive | inactive | inactive | inactive | inactive | inactive | inactive |  | inactive | inactive
32 | N[C@@H](Cc1ccc(N(CCCl)CCCl)cc1)C(=O)O | inactive | inactive | inactive | inactive | inactive | inactive | inactive |  | inactive | inactive
33 | Cc1cc(Cl)ccc1OCCCC(=O)O | inactive | inactive | inactive | inactive | inactive | inactive |  |  | inactive | inactive
34 | CC(C)C(=O)OCC(C)(C)C(OC(=O)C(C)C)C(C)C (stereo not drawn) | inactive | inactive | inactive | inactive | inactive | inactive | inactive |  | inactive | inactive
35 | C#C[C@]1(O)CC[C@H]2[C@@H]3CCC4=CC(=O)CC[C@]4(C)[C@H]3CC[C@@]21C | 24.3 nM (active) | inactive | inactive | inactive | inactive | inactive | inactive | inactive | inactive | inactive
36 | CC(C)NC(C)C | inactive | inactive | inactive | inactive | inactive | inactive | inactive | inactive | inactive | inactive
37 | CCN(CC)C(=O)/C(Cl)=C(\C)OP(=O)(OC)OC | inactive | inactive | inactive | inactive | inactive |  | inactive | inactive | inactive | inactive
38 | CNC(=O)Oc1cccc2c1OC(C)(C)O2 | inactive | inactive | inactive | inactive | inactive | inactive | inactive | inactive | inactive | inactive
39 | CCCCOCCOP(=O)(OCCOCCCC)OCCOCCCC | inactive |  | inactive | inactive | inactive | inactive | inactive |  |  | inactive
40 | c1ccc(-c2cccc(-c3ccccc3)c2)cc1 | inactive |  | inactive | inactive | inactive | inactive | inactive |  | inactive | inactive
41 | COC(=O)c1sccc1S(=O)(=O)NC(=O)Nc1nc(C)nc(OC)n1 |  | inactive | inactive | inactive | inactive | inactive | inactive |  | inactive | inactive
42 | O=[N+]([O-])c1c(Cl)c(Cl)c(Cl)c(Cl)c1Cl | inactive | inactive | inactive | inactive | inactive |  |  | inactive | inactive | inactive
43 | N#Cc1cc(Br)c(O)c(Br)c1 | inactive | inactive |  |  | inactive | inactive | inactive | inactive | inactive | inactive
44 | CCN(N=O)C(N)=O |  | inactive | inactive | inactive | inactive | inactive | inactive | inactive | inactive | inactive
45 | Brc1ccc(Oc2cc(Br)c(Br)cc2Br)c(Br)c1 | inactive |  | inactive | 38.6 µM (active) and 43.6 µM (active) | inactive | inactive | inactive |  | inactive | inactive
46 | c1ccc(P(c2ccccc2)c2ccccc2)cc1 | inactive |  | inactive | inactive | inactive | inactive | inactive | inactive | inactive | inactive
47 | CCC(C)c1cc([N+](=O)[O-])cc([N+](=O)[O-])c1O (stereo not drawn) |  | inactive | inactive | inactive | inactive | inactive | inactive |  |  | inactive and 8.63 µM (active)
48 | CCN(CC)N=O |  | inactive | inactive | inactive | inactive | inactive | inactive |  | inactive | inactive
